PP1 inh: PP1-alpha (human) inhibition in PP5 counter-screen | purified PP1alpha, OMFP fluorescence | inhibition, % at 6.7 µM | actives 0.9% (n = 320,000) | AID 2235;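 active = inhibition above the mean inhibition of all tested compounds plus 3 SD, computed separately for each screening campaign, cut at about 15% in these data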
Target sequence (P62136 whole entry, looked up): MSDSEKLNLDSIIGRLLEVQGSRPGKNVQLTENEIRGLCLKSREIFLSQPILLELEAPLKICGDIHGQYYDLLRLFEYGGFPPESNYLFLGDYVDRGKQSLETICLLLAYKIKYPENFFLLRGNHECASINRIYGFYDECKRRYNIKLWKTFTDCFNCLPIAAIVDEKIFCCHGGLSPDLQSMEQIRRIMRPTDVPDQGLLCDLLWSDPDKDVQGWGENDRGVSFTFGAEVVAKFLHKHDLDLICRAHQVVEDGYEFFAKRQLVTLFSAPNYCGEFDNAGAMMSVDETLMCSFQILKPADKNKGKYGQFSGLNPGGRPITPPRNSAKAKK
PP5 primary: inhibitors of human protein phosphatase 5 (PP5); P53041; purified PP5c, OMFP substrate fluorescence; inhibition, % at 6.7 µM; actives 0.18% (n = 320,000);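 active = inhibition above the campaign's mean inhibition across all tested compounds plus 3 SD, cut at about 9.5% in these data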
Calb FLC: affects C. albicans growth with fluconazole | C. albicans CaCi-2 (fluconazole-resistant clinical isolate) + fluconazole, Alamar Blue growth, 48 h | growth inhibition, % (no concentration beside the values) | actives 0.57% (n = 300,000);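 active = growth inhibition above about 58% in most replicates, limit read from the data, passing the limit was not always enough; inconclusive = exactly half the replicates above a set limit; inactive = most replicates below a set limit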;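 also: all wells also contain fluconazole at 8 µg/ml as a sub-toxic cotreatment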
ALR H2O2 inh: inhibitors of human sulfhydryl oxidase ALR. P55789. purified ALR, DTT oxidation, H2O2 HRP-luminol luminescence. inhibition, % (no concentration beside the values). actives 3.8% (n = 290,000);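 active = mean replicate inhibition above about 79%, with every replicate also reaching it, limit read from the data; inconclusive = only one of the two criteria met; inactive = mean below limit and not every replicate reaching it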
Target sequence (P55789 whole entry, looked up): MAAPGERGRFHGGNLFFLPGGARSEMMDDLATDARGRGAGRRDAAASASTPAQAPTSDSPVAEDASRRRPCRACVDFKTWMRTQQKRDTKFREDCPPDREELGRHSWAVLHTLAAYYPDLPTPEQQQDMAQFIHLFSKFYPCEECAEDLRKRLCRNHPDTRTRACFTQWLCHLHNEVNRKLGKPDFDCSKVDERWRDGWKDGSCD
CSC inhib: blocks cancer stem cells. cancer stem cell-like cells viability, luminescence. AID 2717. actives 1.1% (n = 300,000). inhibition, % at 7.5 µM; in the data active = inhibition above about 75%; inconclusive = no clear call, values can overlap the other calls; tested in HMLE shEcad cells
Each line names hits and unclear results; the compound was inactive in the other large screens. Rows were chosen to be rich in hits. Some 5.4% of all compounds tested hit in one or more screens of this group.

O=C(Nc1ccc(SC(F)F)cc1)C1CC(=O)N(Cc2ccccc2)C1 (stereo not drawn)	ALR H2O2 inh 95
Cc1cccc(N(Cc2ccccc2)C(=O)c2ccc(C)c(S(=O)(=O)N3CCOCC3)c2)c1	none (no result: Calb FLC, CSC inhib)
COc1ccc(-n2ncc3c(N4CCN(c5cc(C)ccc5C)CC4)ncnc32)cc1	PP1 inh 17
CC1CN(S(=O)(=O)c2ccc(C(=O)Nc3nnc(-c4ccco4)o3)cc2)CC(C)O1 (stereo not drawn)	ALR H2O2 inh 87
COc1ccccc1CNc1cc(C)ccc1C	ALR H2O2 inh 83.0
Cc1cc(N/N=C/c2ccc(O)cc2O)c2ccccc2n1	ALR H2O2 inh 97
O=C1CC(c2ccccc2)CC(O)=C1C=NCc1ccccc1 (stereo not drawn)	none
Cc1cccc(N2CCN(C(=O)c3cc4n(n3)C(C(F)(F)F)CC(c3ccco3)N4)CC2)c1C (stereo not drawn)	CSC inhib 84
O=C(Nc1ccc(NC(=O)C2CCCCC2)nc1)c1ccccn1	ALR H2O2 inh 99
Cc1nnc(SCC(=O)Nc2nc3ccccc3s2)n(N)c1=O	none
Cc1noc(NS(=O)(=O)c2ccc(NC(=O)CS(=O)(=O)c3ccccc3)cc2)c1C	none
N=c1sccn1CC(=O)Nc1ccc(S(N)(=O)=O)cc1	none (no result: ALR H2O2 inh)
COc1cc(/C=C/c2cc(C(=O)O)c3ccccc3n2)cc(OC)c1O	ALR H2O2 inh 99
CC(Sc1nnc(-c2ccco2)n1-c1ccccc1)C(=O)NCC1CCCO1 (stereo not drawn)	none (no result: Calb FLC)
O=S(=O)(N/N=C/c1ccc2c(c1)OCCO2)c1ccc(Cl)cc1	none
Cc1ccc(-c2[nH]c3ccccc3c2C(C[N+](=O)[O-])c2ccco2)cc1 (stereo not drawn)	ALR H2O2 inh 94 (no result: CSC inhib)
CC(C)OP(=O)(c1ccc(N(C)C)cc1)C(O)c1ccc(C(C)C)cc1 (stereo not drawn)	none
CCOc1ccc(NC(=O)CN2C(=O)CSC(C)C2=O)cc1 (stereo not drawn)	ALR H2O2 inh inconclusive
S=c1[nH]nc(-c2ccccn2)n1/N=C/c1ccc(Cl)c(Cl)c1	none
Oc1ccc(/C=N/Nc2nc(-c3ccc(Cl)cc3)cc(C(F)(F)F)n2)cc1	CSC inhib 85.4
Cc1ccccc1OCC(O)Cn1c(NCc2ccccc2)nc2c1c(=O)[nH]c(=O)n2C (stereo not drawn)	none (no result: CSC inhib)
O=Cc1ccc(Oc2cc(-c3ccccc3)nc(-c3ccccc3)n2)cc1	CSC inhib 99.6
CCN(CC(=O)NCc1ccc(F)cc1)C(=O)/C=C/c1cccs1	none
COCc1nnc(NC(=O)c2ccc(S(=O)(=O)N3CCCCCC3)cc2)o1	Calb FLC 80
COc1ccc(S(=O)(=O)N2Cc3ccccc3CC2C(=O)Nc2ccc(O)cc2)cc1OC (stereo not drawn)	ALR H2O2 inh 95
CN(C)c1ccc(NC(=O)c2cc3c(=O)n4ccccc4nc3n2C)cc1	ALR H2O2 inh 82
COc1cc(/C=C2/C(=O)N(c3ccc(Br)cc3)N=C2C)cc(OC)c1OC	none (no result: PP1 inh, PP5 primary, ALR H2O2 inh, CSC inhib)
O=C(Cc1nc2ccccc2[nH]1)c1cccc([N+](=O)[O-])c1	CSC inhib 90.8
CN1CCN(C2=Cc3ccccc3Sc3cc(F)c(F)cc32)CC1	none
Cc1ccc(-n2c(SCC(=O)Nc3ccc(Cl)cc3)nc(O)cc2=O)cc1	ALR H2O2 inh 94
Cn1c(SCC(N)=O)nnc1-c1ccccc1	none
Cc1nnc(N2CCN(Cc3ccccc3)CC2)[nH]c1=O	ALR H2O2 inh 99
CSc1ccc(C=NNc2ccc(S(=O)(=O)Nc3ccccc3C(=O)O)cc2[N+](=O)[O-])cc1	none (no result: PP1 inh, PP5 primary, Calb FLC)
Cc1ccc(C)c(NC(=O)/C(C#N)=C/c2cn(CC(=O)NCc3ccco3)c3ccccc23)c1	CSC inhib 82.0
CC(CNC(=O)c1ccccc1[N+](=O)[O-])NC(=O)c1ccccc1[N+](=O)[O-] (stereo not drawn)	none
Cc1nnc(NC(=O)c2ccc(S(=O)(=O)N3CCCCCC3)cc2)o1	PP1 inh 17
N#C/C(=C\c1cn[nH]c1-c1ccccc1Br)C(=O)O	none
CCOC(=O)N1CCN(S(=O)(=O)c2ccc(OCC(=O)OC)c(C)c2)CC1	none
COCC(=O)Nc1nc(-c2ccc(C)cc2)c(C)s1	none
Cc1cc(NC(=S)Nc2ccccc2)ccc1Br	none
N#Cc1c(SCC(=O)Nc2ccc(Cl)cc2Cl)sc2c(O)cc(=O)[nH]c12	ALR H2O2 inh 99
CN1/C(=C\C(=O)C[n+]2ccc(C(=O)c3ccccc3)cc2)C(C)(C)c2ccccc21	Calb FLC 98 (no result: ALR H2O2 inh)
O=C(CN1CCN(c2ccc(Cl)cc2)CC1)Nc1cccc(F)c1	none
COc1cc(C(=O)NNC(=O)c2ccc3ccccc3n2)cc(OC)c1OC	none (no result: Calb FLC)
N=c1sccn1CC(=O)Nc1ccc(SC(F)F)cc1	ALR H2O2 inh 98
CC(=NCCc1ccccc1)C1=C(O)C(c2ccccc2)OC1=O (stereo not drawn)	none
Cc1csc(N/N=C\c2cccnc2)n1	none
CCOC(=O)c1c(N)sc2c(NC(C)=O)cccc12	ALR H2O2 inh 98
Cn1c(O)c(N=NC(=O)CNC(=O)c2ccccc2)c2cc(Br)ccc21	none
Cc1ccc(C(=O)/C=C\C(=O)c2ccc(C)cc2)cc1	ALR H2O2 inh 98
Cn1cccc1/C=C1\SC(=Nc2ccc(O)cc2)NC1=O	ALR H2O2 inh 99
COc1ccc(N2CCN(C(=O)c3ccc4[nH]c(C)c(C)c4c3)CC2)cc1	none (no result: Calb FLC)
Cc1ccc(N/N=C/c2ccncc2)cc1	Calb FLC 99.7, ALR H2O2 inh 99.2, CSC inhib 79.3
O=C(CN1C2=NCCCN2c2ccccc21)c1ccc(Br)s1	none (no result: CSC inhib)
CCNC(=O)Oc1ccc(-c2csnn2)cc1	ALR H2O2 inh 99
CCOC(=O)c1ccc(-n2c(CN3CCOCC3)nc3ccc([N+](=O)[O-])cc3c2=O)cc1	none
Clc1ccccc1CNCc1ccncc1	none
CCCn1c(Cc2ccccc2)n[nH]c1=S	none
COC(=O)c1c(NS(=O)(=O)c2ccc3ccccc3c2)sc2c1CCCC2	none
COc1ccc(NC(=O)CSc2ccc(NC(C)=O)cc2)cc1S(=O)(=O)N1CCCCC1	ALR H2O2 inh 99
Cc1ccccc1C(=O)Nc1nnc(-c2ccc(F)cc2)o1	Calb FLC 89 (no result: ALR H2O2 inh)
Oc1ccc(/C=N/N(c2ccccc2)c2ccccc2)cc1O	ALR H2O2 inh 98.7
COc1ccc(CCNC(=O)CSc2nc(O)cc(=O)[nH]2)cc1OC	ALR H2O2 inh 94.8
O=S(=O)(c1ccc(NC(=S)N2CCN(c3ccc(O)cc3)CC2)cc1)N1CCOCC1	ALR H2O2 inh 99.3 (no result: CSC inhib)
O=S(=O)(c1ccc2ccccc2c1)N1CCN=C1SCc1cccnc1	ALR H2O2 inh 99
COc1cc(Br)cc(CN2CCN(c3ncccn3)CC2)c1O	ALR H2O2 inh 98 (no result: PP1 inh, PP5 primary)
N=C1/C(=C\c2ccc(OC(=O)c3ccc(F)cc3)cc2)C(=O)N=C2SC(N3CCOCC3)=NN12	ALR H2O2 inh 95
O=C(CSc1ncn[nH]1)CSc1ncn[nH]1	ALR H2O2 inh 93.6
C(=N\Nc1nc2ccccc2s1)/c1cccs1	ALR H2O2 inh 89
Oc1ccccc1/C=N/Nc1ccccc1	ALR H2O2 inh 98.8

High-throughput results: PubChem, several laboratories
